From PubChem BioAssay
KinaseGlo FLuc: Counterscreen for Luciferase (Kinase-Glo TM) Inhibition; Luciferin 4-monooxygenase (Photuris pensylvanica), Q27757; AID 1379, 2008; actives 0.28% (n = 200,000); Kinase-Glo luciferase, ATP luminescence, 8 min; Potency, µM (top dose mostly 38.3 µM), for inactives: at the highest dose activity change, negative = inhibition, most hits filed as inhibitors; further: on the % scale 0 is the no-effect control and ±100 the full control effect; nearly all actives have a fitted effect of over 60% in size
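Substrate mix (final 50 mM imidazole pH 7.2, 50 mM KCl, 7 mM MgCl2, 10 uM ATP, 0.01% Tween 20, 0.05% BSA) plus pin-tool compound, then Kinase-Glo detection mix; 8 min ambient, luminescence read.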
NPC1 prom act: qHTS Assay for NPC1 Promoter Activators; Potency, µM (top dose mostly 9.22 µM), for the others: at the top dose activation, hits mostly activators; Huh7 NPC1 promoter luciferase reporter, 24 h; actives 2.4% (n = 320,000); AID 485313, 2010; further: % of control where 0% means no effect; nearly all actives have a fitted effect of over 60% in size
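NPC1 promoter–luciferase Huh7 cells; 24 h compound; luminescence.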
Rab9 promoter act: qHTS Assay for Rab9 Promoter Activators | Huh7 Rab9 promoter-luciferase reporter, luminescence, 24 h | Potency, µM (highest dose often 9.22 µM), for the others: top-dose activation, negative = inhibition, actives largely listed as activators | actives 2.8% (n = 320,000) | AID 485297, 2010; further: % of control where 0% means no effect; nearly all actives have a fitted effect of over 60% in size
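Measured in stably transfected Huh7 cells bearing a Rab9 promoter–luciferase construct: 24 h compound treatment at 37 °C, followed by luminescence detection.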
ELG1 genotox: qHTS screen for small molecules that induce genotoxicity in human embryonic kidney (HEK293T) cells expressing luciferase-tagged ELG1. Potency, µM (titrated, usually from 46 µM), inactives show at the highest dose activity change, positive = activation, hits mostly activators. actives 1.3% (n = 330,000). HEK293T ELG1-luciferase reporter, luminescence, 16 h. AID 504466, 2011; further: % of control where 0% means no effect; nearly all actives have a fitted effect of over 60% in size
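ELG1-luciferase HEK293T cells, 2,000/well; compound pinned in; 16 hr, 37 °C, 5% CO2; ONE-Glo, 30 min RT; luminescence on CCD imager.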
FLuc counter: qHTS profiling assay for firefly luciferase inhibitor/activator using purifed enzyme and Km concentrations of substrates (counterscreen for miR-21 project); Luciferin 4-monooxygenase (Photinus pyralis), P08659; actives 6.9% (n = 360,000); Potency, µM (highest dose often 57.5 µM), for the others: at the top dose activity change, negative = inhibition, hits mostly inhibitors; AID 588342, 2011; purified FLuc, Km substrates, luminescence inhibition;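 further: plate controls were vehicle for no effect and reference inhibitor for full effect; nearly all actives have a fitted effect of over 55% in size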
Target sequence (P08659 whole entry, looked up): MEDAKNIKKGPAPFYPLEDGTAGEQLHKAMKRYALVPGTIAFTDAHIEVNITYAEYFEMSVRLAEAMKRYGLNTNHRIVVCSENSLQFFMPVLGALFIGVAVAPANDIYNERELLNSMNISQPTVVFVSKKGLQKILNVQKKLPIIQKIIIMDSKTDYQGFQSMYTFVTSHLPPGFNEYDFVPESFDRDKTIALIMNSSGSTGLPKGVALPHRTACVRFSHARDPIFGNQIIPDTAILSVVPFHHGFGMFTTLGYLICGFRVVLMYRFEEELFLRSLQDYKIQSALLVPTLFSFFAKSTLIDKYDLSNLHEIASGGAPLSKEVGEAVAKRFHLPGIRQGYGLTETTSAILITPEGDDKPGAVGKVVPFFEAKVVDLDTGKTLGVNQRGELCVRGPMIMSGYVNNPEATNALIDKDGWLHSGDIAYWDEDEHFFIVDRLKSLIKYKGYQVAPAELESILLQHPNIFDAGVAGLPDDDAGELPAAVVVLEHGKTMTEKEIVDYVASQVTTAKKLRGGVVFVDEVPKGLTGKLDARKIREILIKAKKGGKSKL
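Purified P. pyralis luciferase, 10 nM final, with Km-level 10 uM D-luciferin and 10 uM ATP in 50 mM Tris acetate pH 7.5, 10 mM Mg acetate, 0.01% Tween-20, 0.05% BSA; 6-point qHTS titration about 60 µM downward; luminescence read.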
SMN2 splice enh: qHTS Assay for Enhancers of SMN2 Splice Variant Expression; actives 2.8% (n = 210,000); AID 1458, 2008; HEK293 SMN2-luciferase splicing reporter, luminescence, 30-36 h; Potency, µM (titrated, usually from 46.1 µM), without a hit: top-dose activity change, positive = activation, usual class: activators; further: % of control where 0% means no effect; nearly all actives have a fitted effect of over 55% in size
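qHTS luciferase splicing reporter: luminescence rises when SMN2 exon 7 is included in transfected HEK293 cells. Compound exposure lasted 30-36 h at 37C, with 4.5 mM final sodium butyrate as control, followed by a ONE-Glo read.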
Numbers without * were called inactive; u = inconclusive; x = not tested or not shown. Sampled rows, rich in hits. Any-hit rate of the full collection: about 7.3%. The call rests on the fitted dose curve; in most records, active means well fitted curve in the direction sought with a large enough effect; inconclusive means small, poorly fitted or top-dose-only effect, or another doubt; inactive means no such curve, though single readings can be large; an effect the other way counts as inactive or inconclusive. Potency means the concentration at half of the fitted maximal effect.

SMILES	KinaseGlo FLuc	NPC1 prom act	Rab9 promoter act	ELG1 genotox	FLuc counter	SMN2 splice enh
Cc1ccc(NC(=O)/C(C#N)=C/c2ccccc2Cl)cc1C	x	x	x	x	10.7µM*	-6.8%
O=C(NNc1cc(N2CCOCC2)nc(N2CCOCC2)n1)c1ccc([N+](=O)[O-])cc1	-6.9%	0.3%	-4.3%	-1.7%	-1.7%	x
NS(=O)(=O)c1ccc(N/C=C\C(=O)c2ccc(F)cc2)cc1	-4.7%	3.98µM*	3.55µM*	u	15.1µM*	12.6µM*
O=C(O)/C=C/C(=O)c1ccc(O)cc1	x	-3.6%	1.0%	-0.4%	-1.2%	x
Cc1ccc(C(=O)NCCCc2ccccc2)c(C)c1	-0.3%	1.41µM*	3.55µM*	16.4µM*	8.49µM*	12.6µM*
COc1ccc(N=c2sc3ccccc3n2C)cc1	-2.6%	2.51µM*	2.24µM*	8.2µM*	6.01µM*	u
C=CCn1c(=S)[nH]c2sc3c(c2c1=O)CCC3	-0.5%	4.7%	4.1%	-0.4%	u	0.9%
O=C(/C=C/c1ccccc1Cl)NC(=S)Nc1ccccc1C(=O)NC1CCCCC1	-1.1%	13.0%	u	2.8%	16.9µM*	10.5%
COc1ccccc1-c1nc(COc2ccc(Cl)cc2Cl)no1	x	3.55µM*	3.98µM*	u	8.49µM*	x
C/C(=N\NC(=O)c1c(Cl)c(C)nn1C)c1cccc(NC(=O)COc2ccc(Cl)cc2)c1	-0.2%	u	26.2%	3.2%	8.49µM*	13.4%
COc1ccc(S(=O)(=O)Nc2ccc(-c3ccc(N4CCCC4)nn3)cc2)cc1F	x	x	x	x	-1.2%	x
COc1ccccc1-c1nnc(SCC(=O)Nc2ccc(N3CCOCC3)cc2)n1C	x	8.0%	14.0%	20.9%	19µM*	x
O=C(COC(=O)c1ccc(NS(=O)(=O)c2cccs2)cc1)Nc1nc2c(F)c(F)c(F)cc2s1	1.8%	-0.8%	2.1%	-0.6%	-5.0%	-5.3%
O=c1sc2ccccc2n1Cc1ccccc1	2.1%	-2.9%	-2.0%	4.7%	-9.8%	-2.4%
Cc1ccc(CN2CCSc3ccc(C(=O)NCCc4ccccc4)cc32)cc1	x	x	x	x	-11.8%	12.6µM*
O=C1CCCC(O)=C1N=Nc1cccc(C(=O)O)c1	-10.4%	3.55µM*	2.24µM*	u	8.49µM*	u
COc1ccc(C(=O)Nc2ccc(-c3cn4ccsc4n3)cc2)cc1S(=O)(=O)N1CCOCC1	2.1%	-2.7%	7.7%	-14.8%	-21.3%	-1.5%
N#Cc1cccc(C(c2nnnn2C2CCCC2)N2CCC(Cc3ccccc3)CC2)c1 (stereo unspecified)	0.5%	-1.9%	-2.8%	-3.3%	1.8%	-45.1%
CCN(CC)c1ccc(NC(=O)c2ccc(Br)o2)c(C)c1	1.3%	15.4%	0.4%	18.1%	-20.7%	11.6%
CN=c1scc(-c2cccs2)n1/N=C/c1ccc(O)c(O)c1O	-26.0%	u	0.794µM*	u	1.69µM*	12.6µM*
C=CCOc1cccc(C(=O)Nc2ncn[nH]2)c1	x	9.5%	4.6%	0.5%	-18.0%	x
Cc1ccc(-n2ncc3c(NCc4cccnc4)ncnc32)c(C)c1	-2.0%	-9.4%	-22.4%	9.9%	-15.0%	-84.0%
CCCN1CCN(C(=O)c2cc3c(s2)-c2ccccc2OC3)CC1	x	u	3.98µM*	14.6µM*	7.57µM*	x
COc1ccc(-n2nc(C(=O)NCC(=O)NC(C)C)c3ccccc3c2=O)cc1Cl	x	-1.8%	3.1%	-5.8%	-3.5%	x
CCn1nc(C)cc1C(=O)Sc1ccc(C)cc1	x	-1.3%	-4.1%	0.0%	16.9µM*	x
